In PubChem BioAssay AID2409 (Southern Research Specialized Biocontainment Screening …, 2010):
Potency and affinity values are given separately. Active and inactive are the calls of the source. Where a call stands in place of a potency, no number is given. The rule behind the calls is not given here.

test: VEEV CPE inhibition, infected Vero cells, confirmatory, 66.6 µM top concentration (AID 2409); conditions: series mostly up to 66.6 µM

Question: Which outcome does the source give for `COc1ccc(-c2csc(N(Cc3ccccc3)C(=O)c3ccccc3Cl)n2)cc1` here?
Answer: inactive

Question: For `OC1c2c(F)cccc2N=C2CCCCN21` (stereo not drawn), which outcome is on record?
Answer: inactive

Question: Which outcome does the source give for `CCCN(C(=O)c1ccccc1Cl)c1nc(-c2ccc(OC)cc2)cs1` here?
Answer: inactive

Question: For `O=C(CSc1nc2ccccc2c(=O)n1-c1ccc(F)cc1)Nc1ccc2c(c1)CCC2`, which outcome is on record?
Answer: inactive

Question: For `O=C(CSc1nc2ccccc2c(=O)n1-c1ccc(F)c(Cl)c1)Nc1ccc2c(c1)CCC2`, which outcome is on record?
Answer: inactive

Question: With `O=C(CSc1nc2ccccc2c(=O)n1-c1ccc(Cl)c(Cl)c1)Nc1ccc2c(c1)CCC2` as the compound, how does the outcome read?
Answer: inactive

Question: For `O=c1c2cc(I)ccc2nc2n1CCC2`, which outcome is on record?
Answer: inactive

Question: For `Nc1ccc2nc3n(c(=O)c2c1)CCC3`, which outcome is on record?
Answer: inactive

Question: With `O=C(CSc1nc2cccc(F)c2c(=O)n1-c1ccccc1)Nc1ccc2c(c1)CCC2` as the compound, how does the outcome read?
Answer: inactive

Question: With `Cc1ccc2nc3n(c(=O)c2c1)CCC3` as the compound, how does the outcome read?
Answer: inactive

Question: With `O=C(CSc1nc2ccccc2c(=O)n1-c1ccc(F)cc1F)Nc1ccc2c(c1)CCC2` as the compound, how does the outcome read?
Answer: inactive

Question: For `Cc1cc(OC(=O)c2c(F)cccc2F)n(Cc2ccccc2)n1`, which outcome is on record?
Answer: inactive

Question: Which outcome does the source give for `O=C(CSc1nc2ccccc2c(=O)n1-c1ccc(F)cc1F)Nc1ccc(N2CCOCC2)cc1` here?
Answer: inactive

Question: With `O=C(CSc1nc2ccccc2c(=O)n1-c1ccccc1)Nc1ccc2c(c1)CCC2` as the compound, how does the outcome read?
Answer: inactive

Question: For `OC1c2c(F)cccc2N=C2CCCN21` (stereo not drawn), which outcome is on record?
Answer: inactive

Question: Which outcome does the source give for `Cc1cccc2nc3n(c(=O)c12)CCC3` here?
Answer: inactive

Question: With `COc1ccc(-c2csc(N(C)C(=O)c3ccccc3Cl)n2)cc1` as the compound, how does the outcome read?
Answer: inactive

Question: For `O=c1c2c(F)cccc2nc2n1CCC2`, which outcome is on record?
Answer: inactive
